Results on 7 compounds are retold here after PubChem BioAssay (Tox21).

Values without a mark were called inactive. Inconclusive results are not listed. Calls of active or inactive are those of the source. Unless noted, calls follow the shape of the full dose curve.

A short description of assay [1]: Nuclear factor erythroid 2-related factor 2/antioxidant responsive element (Nrf2/ARE) small molecule agonists: qHTS cell viability counter screen in human keratinocytes (AID 1919968; active = well fitted curve in the direction sought with a large enough effect in the repeat runs; an effect the other way counts as inactive or inconclusive; also: nearly all actives have a fitted effect of over 55% in size). In a few lines: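 Parallel cytotoxicity read: KeratinoSens HaCaT cells, compound treatment 23 h, viability by CellTiter-Fluor fluorescence 1 h post-reagent.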
Background: In qHTS, concentration-response curves come from the screen itself.

Assay [2] in a line: Nuclear factor erythroid 2-related factor 2/antioxidant responsive element (Nrf2/ARE) small molecule agonists: luciferase reporter gene qHTS assay in human keratinocytes (AID 1919969). Also: nearly all actives have a fitted effect of over 35% in size. Also: potency is read from the fitted curve at half-maximal effect. In general terms: Reporter assays use an easily measured gene product as a stand-in for the process of interest.
In assay [3] the target is Gonadotropin-releasing hormone receptor (Homo sapiens) (UniProt P30968). As to the kind of experiment: Human gonadotropin-releasing hormone receptor (GnRHR) small molecule agonists, calcium flux assay in GnRHR-HEK293 cells (AID 1920063). Also: nearly all actives have a fitted effect of over 35% in size. In outline:
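Calcium flux, agonist mode, human GnRHR stably integrated in HEK293; dye 1 h at 37 C before compound; Ex/Em=480/540 kinetic read, 3 min; 15 concentrations, triplicate.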
On the technique in general: A change in cytosolic calcium serves as a functional read-out for many receptors and channels.

For assay [4], the target named is KiSS-1 receptor (Homo sapiens) (UniProt Q969F8). In words: Human kisspeptin (KISS1R) small molecule agonists, calcium flux assay in KISS1R-HEK293 cells (AID 1920064; active = well fitted curve in the direction sought with a large enough effect in the repeat runs; an effect the other way counts as inactive or inconclusive). In outline: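 Triplicate 15-concentration series were applied to dye-loaded human KISS1R HEK293 cells, and agonist-evoked calcium fluorescence was captured for 3 min.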
Assay [5] is described as follows: G protein-coupled receptor (GPCR) small molecule agonists, calcium flux assay: HEK293 wild type cell line counter screen (AID 1920065). In outline:
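Non-specific calcium responders were flagged by adding DMSO-dissolved compounds to dye-loaded cells and reading 480/540 nm fluorescence each second for 3 min; ATP served as positive control.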

The nature of assay [6]: p53 small molecule agonists, cell-based qHTS assay with human liver microsomes (AID 1963577).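 Also: p53 response element beta-lactamase reporter cells with liver microsomes plus NADPH.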 In outline:
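Metabolically competent format: test substances, human liver microsomes and NADPH (both 0.5 mg/mL final) incubated with p53RE-bla cells 16 h at 37 C. Beta-lactamase reporter signal then quantified by fluorescence.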

Assay [7] can be described thus: p53 small molecule agonists, cell-based qHTS assay with rat liver microsomes (AID 1963578). In outline:
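Each plate received p53RE-bla cells, then compound, then rat liver microsomes and NADPH (both 0.5 mg/mL final). Plates were held 16 h at 37 C, and beta-lactamase activity was detected with LiveBLAzer over 2 h.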

A short description of assay [8]: p53 small molecule agonists, cell-based qHTS assay with human liver microsomes: qHTS cell viability counter screen (AID 1963579). Also: nearly all actives have a fitted effect of over 45% in size. In outline:
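Tox21 library compounds, delivered from DMSO stocks, were tested on p53RE-bla cells together with 0.5 mg/mL human liver microsomes and 0.5 mg/mL NADPH (final) over 16 h at 37 C; CellTiter-Glo luminescence served as the cytotoxicity measure.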

Assay [9] in a line: p53 small molecule agonists, cell-based qHTS assay with rat liver microsomes: qHTS cell viability counter screen (AID 1963580). Also: nearly all actives have a fitted effect of over 45% in size. In a few lines:
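Cytotoxicity counter screen: intracellular ATP read by CellTiter-Glo luminescence in the p53 reporter wells. HCT-116 p53RE-bla cells were treated for 16 h at 37 C alongside rat liver microsomes and NADPH, each 0.5 mg/mL final.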

The nature of assay [10]: p53 small molecule agonists, cell-based qHTS assay: qHTS cell viability counter screen (AID 1963581). Also: nearly all actives have a fitted effect of over 45% in size. In a few lines: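 Multiplexed with the reporter read, a CellTiter-Glo step (30 min, room temperature) gauges ATP-based viability of HCT-116 p53RE-bla cells after 16 h compound incubation at 37 C.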
Assay [11] has as its target 5-hydroxytryptamine receptor 2A (Homo sapiens) (UniProt P28223). As to the kind of experiment: 5-hydroxytryptamine receptor 2A (HTR2A) small molecule antagonists, cell-based qHTS assay (AID 1963586). Also: nearly all actives have a fitted effect of over 45% in size. In a few lines:
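CHO cells stably expressing human HTR2A were plated for 18 h at 37 C, then loaded with calcium dye for 1 h. Compounds were preincubated 5 min at room temperature before DOI (4 nM solution) was added. Kinetic fluorescence was read for 3 min.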

Assay [12] has the same target. As to the kind of experiment: 5-hydroxytryptamine receptor 2A (HTR2A) small molecule agonists, cell-based qHTS assay (AID 1963587). Also: nearly all actives have a fitted effect of over 30% in size. In outline: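 Kinetic calcium-flux fluorescence (2 min, 1 sec intervals) after compound addition in agonist mode. HTR2A-CHO cells were cultured 18 h, then dye-loaded 1 h at 37 C.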
For assay [13], the target named is Muscarinic acetylcholine receptor M1 (Homo sapiens) (UniProt P11229). In words: Cholinergic receptor muscarinic 1 (CHRM1) small molecule agonists, cell-based qHTS assay (AID 1963589). Also: nearly all actives have a fitted effect of over 35% in size. In outline:
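qHTS, 15-point titration, 3 independent runs: compounds pin-transferred onto dye-loaded CHRM1-CHO cells (human M1), calcium fluorescence followed every second to detect agonism.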

Assay [14] can be described thus: cAMP Responsive Elements (CRE) small molecule agonists, cell-based qHTS assay (AID 1963590). In outline: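 Quantitative HTS for CRE agonists: HEK 293T CRE-bla cells, overnight plating, 3 h compound incubation at 37 C/5% CO2, then 2 h room-temperature LiveBLAzer B/G FRET substrate loading.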
A short description of assay [15]: cAMP Responsive Elements (CRE) small molecule antagonists, cell-based qHTS assay (AID 1963591; active = well fitted inhibition curve with a large enough effect in the signal ratio in the repeat runs, not every such curve was filed as active; the % refers to the signal ratio). In a few lines:
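Fluorescence intensity from cleaved LiveBLAzer B/G substrate (2 h, room temperature) quantified CRE-bla activity in HEK 293T cells exposed 3 h to compound with 0.25 uM final NKH477.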

The target in assay [16] is Beta-2 adrenergic receptor (Homo sapiens) (UniProt P07550). As to the kind of experiment: Adrenergic beta2 receptor (ADRB2) small molecule agonists, cell-based qHTS assay (AID 1963593).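 Also: CHO cells stably overexpressing human ADRB2.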 In outline:
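CHO cells stably over-expressing ADRB2 were plated overnight at 37C, then dosed with compounds plus a stimulation mix containing 100uM IBMX and 25uM Ro-20-1724 for 0.5hr at room temperature. cAMP was measured by HTRF competition, 1hr.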

The target of assay [17] is D(2) dopamine receptor (Homo sapiens) (UniProt P14416). In words: Dopamine D2 receptor (DRD2) small molecule agonists, cell-based qHTS assay (AID 1963594). Also: nearly all actives have a fitted effect of over 35% in size. In a few lines: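 cAMP accumulation in DRD2-HEK293 cells measured by HTRF after 1 h detection; compounds added 10 min before NKH477 (200nM […]) forskolin-analogue stimulation, 30 min at room temperature, with Ro20-1724 present at 0.1 mM final.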

For assay [18] the target is unchanged. In words: Dopamine D2 receptor (DRD2) small molecule antagonists, cell-based qHTS assay (AID 1963595; active = well fitted inhibition curve with a large enough effect in the signal ratio in the repeat runs, with a control signal flat; the % refers to the signal ratio). In a few lines:
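Antagonism was scored as restored cAMP in HEK293-DRD2 cells. These cells were stimulated with 200 nM NKH477 and 12 nM quinpirole for 30 min at room temperature, in the presence of 0.1 mM Ro20-1724.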

Assay [19] addresses Beta-2 adrenergic receptor (Homo sapiens) (UniProt P07550). In words: Adrenergic beta2 receptor (ADRB2) small molecule antagonists, cell-based qHTS assay (AID 1963592). Also: series mostly up to about 92 µM; nearly all actives have a fitted effect of over 50% in size. In a few lines: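 Assay format: CHO-ADRB2 cells, 18-20hr seeding at 37C/5% CO2, then compound plus 1nM isoproterenol agonist mix for 0.5hr RT. Homogeneous time-resolved fluorescence cAMP detection after 1hr, expressed as 665/615 nm ratio.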

Muscarinic acetylcholine receptor M1 (Homo sapiens), sequence (P11229 whole entry, looked up): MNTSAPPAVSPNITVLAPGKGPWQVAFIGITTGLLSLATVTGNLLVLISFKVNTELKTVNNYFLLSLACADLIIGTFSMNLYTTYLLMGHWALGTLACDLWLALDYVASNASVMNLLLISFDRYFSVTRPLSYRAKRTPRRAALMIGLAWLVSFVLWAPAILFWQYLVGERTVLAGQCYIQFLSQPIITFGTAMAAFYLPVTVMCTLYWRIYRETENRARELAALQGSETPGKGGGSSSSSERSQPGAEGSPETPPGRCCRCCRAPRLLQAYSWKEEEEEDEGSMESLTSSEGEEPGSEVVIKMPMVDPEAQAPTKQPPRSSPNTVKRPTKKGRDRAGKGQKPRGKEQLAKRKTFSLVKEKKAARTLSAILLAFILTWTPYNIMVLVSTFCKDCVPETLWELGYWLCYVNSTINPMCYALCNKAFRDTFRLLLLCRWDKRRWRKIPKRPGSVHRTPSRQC
KiSS-1 receptor (Homo sapiens), sequence (Q969F8 whole entry, looked up): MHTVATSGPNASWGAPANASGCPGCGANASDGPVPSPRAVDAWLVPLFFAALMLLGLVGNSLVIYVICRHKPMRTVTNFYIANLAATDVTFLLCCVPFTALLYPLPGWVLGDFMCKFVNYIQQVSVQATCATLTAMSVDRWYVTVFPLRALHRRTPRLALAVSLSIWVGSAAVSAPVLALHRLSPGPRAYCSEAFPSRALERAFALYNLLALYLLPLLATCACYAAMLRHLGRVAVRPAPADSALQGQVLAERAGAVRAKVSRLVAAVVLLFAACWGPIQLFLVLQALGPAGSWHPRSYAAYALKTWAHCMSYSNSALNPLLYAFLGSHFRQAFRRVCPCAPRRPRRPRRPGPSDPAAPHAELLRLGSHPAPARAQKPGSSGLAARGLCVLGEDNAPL
5-hydroxytryptamine receptor 2A (Homo sapiens), sequence (P28223 whole entry, looked up): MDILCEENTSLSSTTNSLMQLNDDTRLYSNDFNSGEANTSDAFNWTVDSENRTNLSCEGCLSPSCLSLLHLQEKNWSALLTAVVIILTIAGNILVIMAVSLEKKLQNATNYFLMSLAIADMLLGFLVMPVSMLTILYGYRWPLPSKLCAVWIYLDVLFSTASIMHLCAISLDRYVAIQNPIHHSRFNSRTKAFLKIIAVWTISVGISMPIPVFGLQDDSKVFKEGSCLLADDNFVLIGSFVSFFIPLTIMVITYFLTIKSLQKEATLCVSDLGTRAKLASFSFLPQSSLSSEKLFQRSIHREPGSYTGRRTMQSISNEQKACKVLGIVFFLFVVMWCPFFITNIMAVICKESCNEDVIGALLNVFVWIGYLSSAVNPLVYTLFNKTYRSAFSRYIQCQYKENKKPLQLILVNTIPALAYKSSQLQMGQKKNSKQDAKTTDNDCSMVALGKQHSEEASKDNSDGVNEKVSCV
D(2) dopamine receptor (Homo sapiens), sequence (P14416 whole entry, looked up): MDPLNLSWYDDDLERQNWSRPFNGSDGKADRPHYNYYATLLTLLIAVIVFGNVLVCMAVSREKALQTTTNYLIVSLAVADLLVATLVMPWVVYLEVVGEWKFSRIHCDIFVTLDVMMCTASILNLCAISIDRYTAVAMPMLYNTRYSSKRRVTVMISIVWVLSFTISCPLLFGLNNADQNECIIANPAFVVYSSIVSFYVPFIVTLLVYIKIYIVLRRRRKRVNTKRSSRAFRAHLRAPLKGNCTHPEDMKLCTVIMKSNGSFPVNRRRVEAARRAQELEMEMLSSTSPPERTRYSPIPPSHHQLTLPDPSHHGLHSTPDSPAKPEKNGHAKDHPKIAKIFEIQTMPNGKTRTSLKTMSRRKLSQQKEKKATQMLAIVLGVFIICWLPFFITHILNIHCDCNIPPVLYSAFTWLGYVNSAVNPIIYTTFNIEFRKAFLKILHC
Gonadotropin-releasing hormone receptor (Homo sapiens), sequence (P30968 whole entry, looked up): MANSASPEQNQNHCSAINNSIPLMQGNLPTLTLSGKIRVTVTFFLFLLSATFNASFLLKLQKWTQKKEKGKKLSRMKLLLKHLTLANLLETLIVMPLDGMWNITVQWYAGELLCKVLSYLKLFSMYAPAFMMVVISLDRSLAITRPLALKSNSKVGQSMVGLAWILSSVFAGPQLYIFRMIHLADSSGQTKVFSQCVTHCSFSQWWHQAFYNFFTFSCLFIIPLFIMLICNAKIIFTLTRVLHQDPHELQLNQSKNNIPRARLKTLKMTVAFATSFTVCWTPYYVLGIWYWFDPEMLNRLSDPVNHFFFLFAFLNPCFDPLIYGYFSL
Beta-2 adrenergic receptor (Homo sapiens), sequence (P07550 whole entry, looked up): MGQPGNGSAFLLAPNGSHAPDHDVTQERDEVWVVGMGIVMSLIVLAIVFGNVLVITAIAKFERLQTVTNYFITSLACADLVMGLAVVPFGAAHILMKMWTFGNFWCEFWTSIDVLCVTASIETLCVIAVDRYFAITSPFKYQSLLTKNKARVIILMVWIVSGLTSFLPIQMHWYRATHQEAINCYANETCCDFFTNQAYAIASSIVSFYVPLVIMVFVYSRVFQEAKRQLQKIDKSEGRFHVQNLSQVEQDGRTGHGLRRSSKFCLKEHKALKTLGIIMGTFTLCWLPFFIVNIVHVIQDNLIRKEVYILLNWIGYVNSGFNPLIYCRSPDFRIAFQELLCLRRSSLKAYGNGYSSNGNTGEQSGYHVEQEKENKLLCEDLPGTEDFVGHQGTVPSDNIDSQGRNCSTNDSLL

Take `CC(C)COC(=O)c1ccccc1`: the Potency result in assay [1], in [2], in assay [3], in assay [6], in assay [7] and in assay [8] was “inactive” each time. The Potency entry in [9], in assay [10], in assay [11], in assay [12], in [13] and in assay [14] was “inactive” each time. Also, the Potency entry in assay [15], in [16], in [17] and in assay [18] was “inactive” in each case. Besides, the outcome in assay [4] and in [5] was inactive.

With `CCCCCCC1CCCC(=O)O1` (stereo not given), the Potency entry in [1], in assay [2], in assay [3], in [6], in [7] and in [8] was “inactive” in each case. The Potency result in assay [9], in assay [10], in assay [11], in assay [12], in [13] and in assay [19] was “inactive” throughout. Further, the Potency entry in assay [17] and in [18] was “inactive” throughout. Further, the result in assay [4] and in assay [5] was inactive.

Regarding `OCCSc1ccccc1`, the Potency result in assay [1], in assay [2], in assay [3], in [6], in [7] and in assay [8] was “inactive” throughout. For the same compound, the Potency result in [9], in [10], in assay [11], in assay [12], in assay [13] and in assay [14] was “inactive” each time. Also, the Potency entry in assay [16], in [17] and in [18] was “inactive” each time. Moreover, the result in [4] and in [5] was inactive.

In the case of `CCOC(=O)CS`, the Potency result in assay [1], in assay [3], in [6], in assay [7], in assay [8] and in [9] was “inactive” throughout. In addition, the Potency result in assay [10], in [11], in [12], in assay [13], in assay [14] and in [15] was “inactive” throughout. Also, the Potency result in assay [19], in assay [17] and in assay [18] was “inactive” each time. Further, the Potency in assay [2] was 70.5 µM (active). Moreover, the result in [4] and in [5] was inactive.

Take `c1ccc(-c2nn[nH]n2)cc1`: the Potency entry in assay [1], in assay [2], in assay [3], in assay [6], in [7] and in [8] was “inactive” in each case. The Potency entry in assay [9], in assay [10], in assay [11], in assay [12], in assay [13] and in [14] was “inactive” throughout. The Potency result in [15], in assay [19], in assay [17] and in assay [18] was “inactive” throughout. The outcome in assay [4] and in assay [5] was inactive.

As to `CC(=O)Nc1ccn(C2COC(COC(=O)c3ccccc3)O2)c(=O)n1` (stereo not given), the Potency result in [1], in [2], in assay [3], in [6], in assay [7] and in assay [8] was “inactive” in each case. Besides, the Potency result in assay [9], in assay [10], in assay [11], in [12], in [13] and in assay [19] was “inactive” each time. In addition, the Potency result in [17] and in assay [18] was “inactive” throughout. Moreover, the result in assay [4] and in assay [5] was inactive.

Take `OC1OCCOC1O` (stereo not given): the Potency entry in assay [1], in assay [2], in assay [3], in assay [6], in [7] and in assay [8] was “inactive” in each case. The Potency entry in assay [9], in assay [10], in assay [11], in [12], in assay [13] and in assay [14] was “inactive” in each case. Further, the Potency result in [15], in assay [19] and in [18] was “inactive” in each case. For the same compound, the result in assay [4] and in assay [5] was inactive.
